In PubChem BioAssay (Tox21) one finds outcome data, which are given here for 40 compounds.

SMILES strings stand for the structures. Activity calls are given as the source filed them. The call rests on the fitted dose curve.

Sequence of Estrogen receptor (Homo sapiens) (P03372 whole entry, looked up): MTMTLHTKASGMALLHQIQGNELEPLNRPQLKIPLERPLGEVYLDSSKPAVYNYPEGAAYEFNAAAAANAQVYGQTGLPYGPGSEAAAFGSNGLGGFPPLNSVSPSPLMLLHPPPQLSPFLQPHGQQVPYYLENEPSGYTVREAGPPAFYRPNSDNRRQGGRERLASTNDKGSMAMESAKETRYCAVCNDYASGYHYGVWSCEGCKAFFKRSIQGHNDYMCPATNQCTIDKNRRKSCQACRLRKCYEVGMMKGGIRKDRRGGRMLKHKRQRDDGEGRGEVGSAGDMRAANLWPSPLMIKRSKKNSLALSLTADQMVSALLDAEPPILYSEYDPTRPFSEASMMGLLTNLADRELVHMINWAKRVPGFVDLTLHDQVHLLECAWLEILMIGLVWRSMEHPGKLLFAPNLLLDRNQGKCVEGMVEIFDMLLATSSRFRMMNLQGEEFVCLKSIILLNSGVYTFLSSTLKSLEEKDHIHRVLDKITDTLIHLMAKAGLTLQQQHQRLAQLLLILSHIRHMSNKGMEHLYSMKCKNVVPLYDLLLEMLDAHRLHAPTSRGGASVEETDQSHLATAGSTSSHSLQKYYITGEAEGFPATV

This assay concerns the target Estrogen receptor (Homo sapiens) (UniProt P03372). Nature of the assay: qHTS assay to identify small molecule agonists of the estrogen receptor alpha (ER-alpha) signaling pathway in the presence of an antagonist (AID 1259383). Further: top concentration of the series differs between compounds; nearly all actives have a fitted effect of over 15% in size. The settings on record: VM7Luc4E2 cells, ERE-luciferase, +ICI-182,780, 22 h; series mostly up to 92.4 µM. An excerpt:
National Center for Advancing Translational Sciences [NCATS] NIH Chemical Genomics Center [NCGC] U.S. Environmental Protection Agency [EPA] National Institutes of Environmental Health Sciences [NIEHS] National Toxicology Program [NTP] Assay overview: Estrogen receptor (ER), a member of nuclear hormone receptor plays an important role in development, metabolic homeostasis and reproduction. Two subtypes of ER, ER-alpha and ER-beta, have similar expression patterns with some uniqueness in both types. Endocrine disrupting chemicals (EDCs) and their interactions with steroid hormone receptors like ER causes disruption of normal endocrine function. Therefore, it is important to understand the effect of environmental chemicals in ER signaling pathway. For identifying ER agonists, VM7Luc4E2 cell line has been used in the current assay. VM7Luc4E2 cell line (provided by Denison MS, University of California) endogenously expresses full-length ER-alpha and is stably transfected with a plasmid containing four estrogen responsive elements (ERE) upstream of a luciferase reporter gene. This current screening for measuring luciferase reporter gene activity using VM7Luc4E2 cells against Tox21 10K library collection is a confirmation study on agonist mode screening in presence of ER-antagonist (ICI-182,780) at 10.0nM final concentration.
Assay Protocol Summary: VM7Luc4E2 cells were cultured in phenol red free assay medium containing 10% charcoal stripped FBS for 5 days prior to the assay. The cells were dispensed at 4,000 cells in 4uL of assay medium per well into white wall/solid-bottom 1536-well plates (Corning Life Sciences, Corning, NY) using a Multidrop Combi (Thermo Fisher Scientific Inc., Waltham, MA) dispenser. After the assay plates were incubated at 37C and 5% CO2 for 24hr, 1uL of 10.0nM (final concentration) ICI-182,780 or assay buffer was added using two separate tips of Flying Reagent Dispenser (FRD, Aurora Discovery, San Diego, CA). Then 23nL of compounds dissolved in DMSO at 15 concentrations and positive controls or DMSO only was transferred to the assay plates by a Pintool station (Wako, San Diego, CA). The assay plates were incubated at 37C and 5% CO2 for 22hr. For luciferase read, 4uL/well ONE-Glo reagent (Promega Corporation, Madison, WI) was added to each well using FRD and after 30min incubation at room temperature, luminescence signal was measured on ViewLux plate reader (PerkinElmer, Shelton, CT).
For the compound `O=C(O)C1C(C(=O)O)C2(Cl)C(Cl)=C(Cl)C1(Cl)C2(Cl)Cl` (stereo not given), the result was inactive.
Under `COS(=O)(=O)OC` stands “inactive”; under `CNC(=O)Oc1cccc2ccccc12`, “inactive”; under `OC[C@@H](O)[C@H]1O[C@@H]2O[C@H](C(Cl)(Cl)Cl)O[C@@H]2[C@H]1O`, “inactive”.
The entry for `COP(=S)(OC)Oc1ccc(SC)c(C)c1` is “inactive”.
For `CNC(=O)O/N=C(\SC)C(=O)N(C)C`, the result was inactive.
Under `CC(C)CCCCCCOC(=O)c1ccccc1C(=O)OCCCCCCC(C)C` stands “inactive”; under `CN(C)CCC#N`, “inactive”.
Under `O=C(O)C(Br)Br` stands “inactive”; under `OCC(O)CCl` (stereo not given), “inactive”.
The entry for `O=[N+]([O-])c1ccc(Cl)c(Cl)c1` is “inactive”; for `Cc1cccc(N)c1C` it is “inactive”; for `O=[N+]([O-])c1cc([As](=O)(O)O)ccc1O` it is “inactive”.
For `COc1nc(NC(C)C)nc(NC(C)C)n1`, the result was inactive.
Regarding `CNC(=O)O/N=C/C(C)(C)SC`, the result was inactive.
`C=CC#N`: the result was inactive.
In the case of `CNCC(O)c1ccc(O)cc1` (stereo not given), the outcome was inactive.
Under `CCSC(=O)N1CCCCCC1` stands “inactive”; under `Cc1cccc(N)c1`, “inactive”.
With `CCOc1ccc(N)cc1`, the outcome was inactive.
`CCCCC(CC)C(=O)Cl` (stereo not given): the outcome was inactive.
On to `CNC(=O)O/N=C/C(C)(C)S(C)(=O)=O`, for which the outcome was inactive.
In the case of `CNC(=O)O/N=C/C(C)(C)S(C)=O` (stereo not given), the result was inactive.
Under `Cl/C=C/Cl` stands “inactive”; under `Cc1ccc(O)c(C)c1`, “inactive”; under `Cc1cc(O)ccc1Cl`, “inactive”.
With `Nc1cccc(Cl)c1`, the result was inactive.
`C=CC(=O)OCCCCCC(C)C`: the outcome was inactive.
Under `FC(F)(F)c1ccc(Cl)cc1` stands “inactive”; under `Oc1c(Br)cc(Br)cc1Br`, “inactive”; under `ClC(Cl)c1ccccc1`, “inactive”.
The entry for `C=CCN=C=S` is “inactive”; for `CC(C)(C)C(=O)CCl` it is “inactive”; for `O=C(O)Cc1ccccc1` it is “inactive”.
The entry for `O=C/C=C/c1ccccc1` is “inactive”.
Turning to `Cc1cccc(C)c1NC(=O)CN1CCCC1=O`, the result was inactive.
Consider `C=C(C)C(=O)OCC(CC)CCCC` (stereo not given), for which the outcome was inactive.
Under `CC(C)c1cccc(C(C)C)c1O` stands “inactive”.
`Cc1cc(Cl)ccc1OC(C)C(=O)O` (stereo not given): the outcome was inactive.
Turning to `N#CN=C(N)N`, the result was inactive.
